The text below walks through data of PubChem BioAssay (Tox21).

“And” between values parts separate entries of the source, which are not always exact repeats. Equal values may be shown once. Inconclusive results are not listed. The source holds several records for some structures; these can differ, active in one and inactive in another. The source made the active and inactive calls. Unless noted, calls follow the shape of the full dose curve.

Test [1] in a line: Nuclear factor erythroid 2-related factor 2/antioxidant responsive element (Nrf2/ARE) small molecule agonists: qHTS cell viability counter screen in human keratinocytes (AID 1919968; active = well fitted curve in the direction sought with a large enough effect in the repeat runs; an effect the other way counts as inactive or inconclusive; also: nearly all actives have a fitted effect of over 55% in size). The note with it: KeratinoSens HaCaT ARE cells viability, CellTiter-Fluor, 24 h; series mostly up to 92.4 µM. In outline:
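Cytotoxicity was multiplexed with the Nrf2/ARE luciferase assay in the same wells. Stably transfected HaCaT keratinocytes were treated with test compounds for 23 h at 37 C. Cell viability was then measured by CellTiter-Fluor fluorescence.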

A short description of test [2]: Nuclear factor erythroid 2-related factor 2/antioxidant responsive element (Nrf2/ARE) small molecule agonists: luciferase reporter gene qHTS assay in human keratinocytes (AID 1919969). Also: nearly all actives have a fitted effect of over 35% in size. Also: potency is read from the fitted curve at half-maximal effect. The note with it: KeratinoSens HaCaT ARE-luciferase, luminescence, 24 h; series mostly up to 92.4 µM. For orientation: Reporter assays use an easily measured gene product as a stand-in for the process of interest.

In test [3] the target is Gonadotropin-releasing hormone receptor (Homo sapiens) (UniProt P30968). As to the kind of experiment: Human gonadotropin-releasing hormone receptor (GnRHR) small molecule agonists, calcium flux assay in GnRHR-HEK293 cells (AID 1920063). Also: nearly all actives have a fitted effect of over 35% in size. Conditions: calcium flux fluorescence, agonist mode; series mostly up to 57.6 µM. A digest of the protocol:
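Agonist activity was measured as intracellular calcium flux in HEK293 cells engineered to stably express human GnRHR. After dye loading for 1 hour at 37 C, compounds in DMSO were added and fluorescence was followed for 3 minutes.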

For test [4], the target named is KiSS-1 receptor (Homo sapiens) (UniProt Q969F8). Briefly: Human kisspeptin (KISS1R) small molecule agonists, calcium flux assay in KISS1R-HEK293 cells (AID 1920064; active = well fitted curve in the direction sought with a large enough effect in the repeat runs; an effect the other way counts as inactive or inconclusive). Conditions: KISS1R-HEK293, calcium flux fluorescence, agonist; series mostly up to 76.8 µM. A digest of the protocol:
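Agonist activity is monitored as intracellular calcium rise in engineered HEK293 cells carrying human KISS1R. Cells are dye-loaded for 1 h at 37 C before compound addition, and fluorescence is recorded for 3 min.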
On the technique in general: A change in cytosolic calcium serves as a functional read-out for many receptors and channels.

Test [5] is described as follows: G protein-coupled receptor (GPCR) small molecule agonists, calcium flux assay: HEK293 wild type cell line counter screen (AID 1920065). The note with it: HEK293 WT calcium flux, fluorescence, agonist mode; series mostly up to 57.6 µM. A digest of the protocol:
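Seed cells, incubate 18 h (37 C, 5% CO2); add calcium dye, 1 h at 37 C; pin-transfer compounds, ATP control or DMSO; read fluorescence 480/540 nm each second for 3 min.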

A short description of test [6]: p53 small molecule agonists, cell-based qHTS assay with human liver microsomes (AID 1963577).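 Also: p53 response element beta-lactamase reporter cells with liver microsomes plus NADPH.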 The note with it: HCT-116 p53RE-bla with human liver microsomes, ratio, 16 h; series mostly up to 66 µM. In outline: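 With metabolic activation: human liver microsomes (0.5 mg/mL final) plus NADPH (0.5 mg/mL final) added alongside compounds to p53RE-bla cells; 16 h 37 C exposure; beta-lactamase read by LiveBLAzer fluorescence.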
For orientation: In qHTS, concentration-response curves come from the screen itself.

Test [7] can be described thus: p53 small molecule agonists, cell-based qHTS assay with rat liver microsomes (AID 1963578). Conditions: HCT-116 p53RE-bla, beta-lactamase ratio, 16 h; series mostly up to 66 µM. In outline: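 Metabolic activation by rat liver microsomes and NADPH, each 0.5 mg/mL final, added right after compounds to p53RE-bla reporter cells (4,000/well, plated 5 h earlier). 16 h at 37 C, then LiveBLAzer substrate for 2 h at room temperature in the dark; fluorescence read-out.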

Test [8] can be described thus: p53 small molecule agonists, cell-based qHTS assay with human liver microsomes: qHTS cell viability counter screen (AID 1963579). Also: nearly all actives have a fitted effect of over 45% in size. Also: potency is read from the fitted curve at half-maximal effect. The note with it: p53RE-bla HCT-116 viability, ATP luminescence, 16 h, HLM; series mostly up to 66 µM. A digest of the protocol: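 Metabolic activation used human liver microsomes and NADPH, both 0.5 mg/mL final, over 16 hours at 37 C on p53RE-bla cells (4,000/well). Cytotoxicity measured by CellTiter-Glo luminescence, 30 min at room temperature.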

A short description of test [9]: p53 small molecule agonists, cell-based qHTS assay with rat liver microsomes: qHTS cell viability counter screen (AID 1963580). Also: nearly all actives have a fitted effect of over 45% in size. Also: potency is read from the fitted curve at half-maximal effect. Conditions: p53RE-bla HCT-116 + rat microsomes, ATP viability, 16 h; series mostly up to 66 µM. A digest of the protocol:
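Rat liver microsome (0.5 mg/mL final) and NADPH (0.5 mg/mL final) co-incubation with compounds for 16 h at 37 C on HCT-116 p53RE-bla cells; cytotoxicity taken from intracellular ATP luminescence.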

The nature of test [10]: p53 small molecule agonists, cell-based qHTS assay: qHTS cell viability counter screen (AID 1963581). Also: nearly all actives have a fitted effect of over 45% in size. Conditions: p53RE-bla HCT-116 viability, ATP luminescence, 16 h; series mostly up to 66 µM. A digest of the protocol:
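Viability was counter-screened in parallel with the p53 agonist reporter by measuring intracellular ATP luminescence in the same HCT-116 p53RE-bla wells after 16 h compound treatment at 37 C.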

Test [11] is described as follows: p53 small molecule agonists, cell-based qHTS assay (AID 1963582; active = well fitted activation curve with a large enough effect in the signal ratio in the repeat runs, not every such curve was filed as active; the % refers to the signal ratio). The note with it: HCT-116 p53RE-bla reporter, beta-lactamase FRET ratio, 16 h; series mostly up to 66 µM. In outline: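 Cells carrying a p53-responsive bla reporter are treated with test compounds for 16 h at 37 C; beta-lactamase activity is then detected with LiveBLAzer B/G FRET substrate after 2 h at room temperature.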

The target of test [12] is 5-hydroxytryptamine receptor 2A (Homo sapiens) (UniProt P28223). As to the kind of experiment: 5-hydroxytryptamine receptor 2A (HTR2A) small molecule antagonists, cell-based qHTS assay (AID 1963586). Also: nearly all actives have a fitted effect of over 45% in size. Conditions: HTR2A-CHO cells, DOI-induced calcium flux, fluorescence; series mostly up to 61.5 µM. A digest of the protocol:
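CHO cells stably expressing human HTR2A were plated for 18 h at 37 C, then loaded with calcium dye for 1 h. Compounds were preincubated 5 min at room temperature before DOI (4 nM solution) was added. Kinetic fluorescence was read for 3 min.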

Test [13] shares this target. Briefly: 5-hydroxytryptamine receptor 2A (HTR2A) small molecule agonists, cell-based qHTS assay (AID 1963587). Also: nearly all actives have a fitted effect of over 30% in size. Conditions: HTR2A-CHO cells, calcium flux fluorescence, agonist mode; series mostly up to 76.8 µM. In outline: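 Kinetic calcium-flux fluorescence (2 min, 1 sec intervals) after compound addition in agonist mode. HTR2A-CHO cells were cultured 18 h, then dye-loaded 1 h at 37 C.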

The target of test [14] is Muscarinic acetylcholine receptor M1 (Homo sapiens) (UniProt P11229). As to the kind of experiment: Cholinergic receptor muscarinic 1 (CHRM1) small molecule antagonists, cell-based qHTS assay (AID 1963588). Also: nearly all actives have a fitted effect of over 40% in size. Also: potency is read from the fitted curve at half-maximal effect. Conditions: CHRM1-CHO antagonist mode, calcium flux fluorescence; series mostly up to 61.5 µM. A digest of the protocol: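 Compounds were tested at 15 concentrations in three independent runs. Dye-loaded CHRM1-CHO cells were exposed 5 min at room temperature before stimulation by acetylcholine added at 50nM. Intracellular calcium was read kinetically on FDSS for 3 min.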

Test [15] shares this target. As to the kind of experiment: Cholinergic receptor muscarinic 1 (CHRM1) small molecule agonists, cell-based qHTS assay (AID 1963589). Also: nearly all actives have a fitted effect of over 35% in size. The note with it: CHRM1-CHO cells, agonist mode, calcium flux fluorescence; series mostly up to 76.8 µM. In outline: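 Cells were plated and incubated 18 h at 37 C/5% CO2, loaded with calcium dye for 1 h at 37 C, then treated with compounds in DMSO. Fluorescence was recorded kinetically at 1 sec intervals.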

Test [16] is described as follows: cAMP Responsive Elements (CRE) small molecule agonists, cell-based qHTS assay (AID 1963590). Conditions: CRE-bla HEK293T, beta-lactamase FRET ratio, 3 h; series mostly up to 92.4 µM. A digest of the protocol:
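Cells carrying a CRE-driven beta-lactamase reporter (HEK 293T) are seeded, incubated overnight (18 h), and treated with test compounds for 3 h at 37 C; reporter activity is then detected with a FRET substrate after 2 h at room temperature.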

Test [17] is described as follows: cAMP Responsive Elements (CRE) small molecule antagonists, cell-based qHTS assay (AID 1963591; active = well fitted inhibition curve with a large enough effect in the signal ratio in the repeat runs, not every such curve was filed as active; the % refers to the signal ratio). The note with it: CRE-bla HEK293T, beta-lactamase FRET ratio; series mostly up to 92.4 µM. In outline:
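Cells (CRE-bla HEK 293T, DMEM with 10% dialyzed FBS and 25 mM HEPES) are seeded and incubated 18 h. Compounds are added with NKH477 agonist at 0.25 uM final for 3 h, then FRET substrate for 2 h.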

The target in test [18] is Beta-2 adrenergic receptor (Homo sapiens) (UniProt P07550). As to the kind of experiment: Adrenergic beta2 receptor (ADRB2) small molecule antagonists, cell-based qHTS assay (AID 1963592). Also: nearly all actives have a fitted effect of over 50% in size. Conditions: CHO-ADRB2 cells, isoproterenol-stimulated cAMP HTRF ratio, 0.5 h; series mostly up to 92.4 µM. A digest of the protocol: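 Assay format: CHO-ADRB2 cells, 18-20hr seeding at 37C/5% CO2, then compound plus 1nM isoproterenol agonist mix for 0.5hr RT. Homogeneous time-resolved fluorescence cAMP detection after 1hr, expressed as 665/615 nm ratio.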

Test [19] concerns the target D(2) dopamine receptor (Homo sapiens) (UniProt P14416). Briefly: Dopamine D2 receptor (DRD2) small molecule antagonists, cell-based qHTS assay (AID 1963595; active = well fitted inhibition curve with a large enough effect in the signal ratio in the repeat runs, with a control signal flat; the % refers to the signal ratio). Conditions: HEK293-DRD2 cAMP HTRF antagonist mode; series mostly up to 92.4 µM. In outline:
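In this cell-based antagonist screen, compounds act for 10 min at room temperature before a 30 min challenge with 12 nM quinpirole and 200 nM NKH477. cAMP is quantified by HTRF competition in DRD2-HEK293 cells containing 0.1 mM Ro20-1724.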

For test [20] the target is unchanged. Briefly: Dopamine D2 receptor (DRD2) small molecule agonists, cell-based qHTS assay (AID 1963594). Also: nearly all actives have a fitted effect of over 35% in size. Conditions: HEK293-DRD2 cAMP HTRF, agonist mode, 30 min; series mostly up to 92.4 µM. A digest of the protocol:
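cAMP accumulation in DRD2-HEK293 cells measured by HTRF after 1 h detection; compounds added 10 min before NKH477 (200nM […]) forskolin-analogue stimulation, 30 min at room temperature, with Ro20-1724 present at 0.1 mM final.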

Sequence of 5-hydroxytryptamine receptor 2A (Homo sapiens) (P28223 whole entry, looked up): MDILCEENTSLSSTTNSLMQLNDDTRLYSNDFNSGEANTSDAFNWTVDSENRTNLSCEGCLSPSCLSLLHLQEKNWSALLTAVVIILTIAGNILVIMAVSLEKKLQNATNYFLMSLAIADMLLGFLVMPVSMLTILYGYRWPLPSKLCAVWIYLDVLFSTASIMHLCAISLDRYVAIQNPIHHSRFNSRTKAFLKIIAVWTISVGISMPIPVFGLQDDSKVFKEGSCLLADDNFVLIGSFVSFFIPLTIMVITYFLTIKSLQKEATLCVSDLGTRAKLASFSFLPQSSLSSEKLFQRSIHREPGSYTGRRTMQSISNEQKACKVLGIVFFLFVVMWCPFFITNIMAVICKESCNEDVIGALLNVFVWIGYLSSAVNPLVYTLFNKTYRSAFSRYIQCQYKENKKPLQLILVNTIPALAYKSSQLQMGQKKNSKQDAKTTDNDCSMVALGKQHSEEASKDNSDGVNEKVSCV
Sequence of Gonadotropin-releasing hormone receptor (Homo sapiens) (P30968 whole entry, looked up): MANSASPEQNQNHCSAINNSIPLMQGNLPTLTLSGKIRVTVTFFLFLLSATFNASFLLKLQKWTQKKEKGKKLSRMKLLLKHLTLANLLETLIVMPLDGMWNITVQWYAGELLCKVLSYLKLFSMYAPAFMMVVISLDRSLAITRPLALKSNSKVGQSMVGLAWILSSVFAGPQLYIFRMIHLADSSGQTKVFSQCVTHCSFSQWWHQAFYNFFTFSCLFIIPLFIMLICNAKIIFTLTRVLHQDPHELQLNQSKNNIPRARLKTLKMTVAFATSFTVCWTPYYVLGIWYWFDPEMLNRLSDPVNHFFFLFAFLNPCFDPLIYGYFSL
Sequence of Muscarinic acetylcholine receptor M1 (Homo sapiens) (P11229 whole entry, looked up): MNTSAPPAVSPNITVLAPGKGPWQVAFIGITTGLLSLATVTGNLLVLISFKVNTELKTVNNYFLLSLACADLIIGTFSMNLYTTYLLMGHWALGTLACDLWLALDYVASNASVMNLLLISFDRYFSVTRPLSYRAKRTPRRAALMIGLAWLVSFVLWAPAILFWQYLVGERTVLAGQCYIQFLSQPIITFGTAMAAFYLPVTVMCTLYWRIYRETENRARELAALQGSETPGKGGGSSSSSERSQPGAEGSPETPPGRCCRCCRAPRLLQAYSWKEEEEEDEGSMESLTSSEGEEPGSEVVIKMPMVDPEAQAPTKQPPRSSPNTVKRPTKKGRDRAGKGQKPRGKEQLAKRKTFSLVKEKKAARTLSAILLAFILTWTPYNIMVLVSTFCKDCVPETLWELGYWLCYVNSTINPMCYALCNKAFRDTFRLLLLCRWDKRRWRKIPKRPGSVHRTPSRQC
Sequence of D(2) dopamine receptor (Homo sapiens) (P14416 whole entry, looked up): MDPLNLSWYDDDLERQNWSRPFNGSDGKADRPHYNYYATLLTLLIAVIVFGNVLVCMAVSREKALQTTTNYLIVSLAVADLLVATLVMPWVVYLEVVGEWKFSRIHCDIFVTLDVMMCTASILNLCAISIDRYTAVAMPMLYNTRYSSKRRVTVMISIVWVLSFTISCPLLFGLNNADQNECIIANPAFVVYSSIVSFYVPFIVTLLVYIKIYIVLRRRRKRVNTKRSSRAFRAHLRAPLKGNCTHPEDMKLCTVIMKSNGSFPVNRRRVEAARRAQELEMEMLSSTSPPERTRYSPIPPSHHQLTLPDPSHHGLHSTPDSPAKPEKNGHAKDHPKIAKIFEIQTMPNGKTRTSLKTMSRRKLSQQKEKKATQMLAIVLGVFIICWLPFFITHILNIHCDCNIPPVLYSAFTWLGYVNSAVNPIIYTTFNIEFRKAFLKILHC
Sequence of KiSS-1 receptor (Homo sapiens) (Q969F8 whole entry, looked up): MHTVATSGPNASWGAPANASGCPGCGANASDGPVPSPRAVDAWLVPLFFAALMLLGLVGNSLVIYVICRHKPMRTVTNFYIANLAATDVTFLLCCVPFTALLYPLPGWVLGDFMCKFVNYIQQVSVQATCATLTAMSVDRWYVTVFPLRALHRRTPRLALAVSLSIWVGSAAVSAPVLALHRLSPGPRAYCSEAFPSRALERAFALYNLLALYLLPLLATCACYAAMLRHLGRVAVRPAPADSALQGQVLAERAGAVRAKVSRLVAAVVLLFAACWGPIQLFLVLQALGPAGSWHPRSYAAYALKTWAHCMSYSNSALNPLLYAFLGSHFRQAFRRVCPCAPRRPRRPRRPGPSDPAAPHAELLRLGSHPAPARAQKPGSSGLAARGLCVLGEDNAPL
Sequence of Beta-2 adrenergic receptor (Homo sapiens) (P07550 whole entry, looked up): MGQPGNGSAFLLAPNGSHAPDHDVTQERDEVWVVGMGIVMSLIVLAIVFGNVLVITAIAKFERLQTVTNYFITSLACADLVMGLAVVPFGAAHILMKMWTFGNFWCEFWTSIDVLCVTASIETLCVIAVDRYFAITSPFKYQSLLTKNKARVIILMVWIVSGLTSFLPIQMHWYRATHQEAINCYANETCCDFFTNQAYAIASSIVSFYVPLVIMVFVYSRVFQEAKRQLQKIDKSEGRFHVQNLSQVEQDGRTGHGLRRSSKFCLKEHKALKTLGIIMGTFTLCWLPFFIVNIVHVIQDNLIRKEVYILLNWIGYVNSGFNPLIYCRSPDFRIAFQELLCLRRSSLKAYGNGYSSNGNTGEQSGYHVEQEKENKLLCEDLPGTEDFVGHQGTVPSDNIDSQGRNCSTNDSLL

For the molecule `NCCO`, the Potency entry in [1], in test [3], in test [4], in [5], in test [6] and in test [7] was “inactive” each time. Besides, the Potency result in test [10], in [11], in [12], in test [13], in test [15] and in test [16] was “inactive” in each case. Moreover, the Potency entry in test [17], in test [18] and in [19] was “inactive” each time. In addition, the Potency result in test [2] is “inactive and 27.3 µM (active)”; in [8], “inactive and 36.3 µM (active)”; in [9] it was “inactive and 32.4 µM (active)”; in test [14] it was 18.8 µM (active).

Consider `CC(C)(C)c1ccc(S)cc1`, for which the Potency result in test [1], in test [3], in [4], in [5], in test [6] and in test [7] was “inactive” in each case. Further, the Potency result in test [8], in test [9], in test [10], in test [11], in test [12] and in test [13] was “inactive” in each case. Further, the Potency entry in test [14], in test [15], in test [16], in [17], in test [18] and in test [19] was “inactive” each time. Besides, the Potency in test [2] was 48.6 µM (active).

In the case of `COc1cc(C)c(Cc2cnc(N)nc2N)cc1OC`, the Potency entry in [1], in test [2], in [3], in [4], in [5] and in test [6] was “inactive” throughout. In addition, the Potency entry in test [7], in test [8], in test [9], in test [10], in test [11] and in [12] was “inactive” each time. The Potency entry in [13], in [14], in test [15], in test [16], in test [17] and in test [20] was “inactive” each time. For the same molecule, the Potency result in test [19] was “inactive”.

In the case of `CCOCOCC`, the Potency entry in test [1], in [2], in test [3], in [4], in [5] and in test [6] was “inactive” in each case. The Potency result in test [7], in test [8], in test [9], in test [10], in test [11] and in [12] was “inactive” each time. Further, the Potency entry in test [13], in test [14], in [15], in [16], in test [17] and in [20] was “inactive” in each case. In addition, in test [19], the Potency result is “inactive”.

Regarding `C[C@@H]1CCN(C(=O)[C@H](CCCN=C(N)N)NS(=O)(=O)c2cccc3c2NC[C@H](C)C3)[C@@H](C(=O)O)C1`, the Potency entry in test [1], in test [2], in [3], in test [4], in test [5] and in test [6] was “inactive” each time. Moreover, the Potency entry in test [7], in test [8], in test [9], in test [10], in test [11] and in [12] was “inactive” in each case. Also, the Potency entry in test [13], in test [14], in [15], in test [16], in test [17] and in test [20] was “inactive” each time. Also, in [19], the Potency entry was “inactive”.
